Test results reported in the supplement of paper PMC10981050.
Where “and” joins values, the source holds several entries; their conditions need not be identical. Equal values may be shown once. Where a name gives a salt, the structure may show the parent alone.

Legend:
Test in all cases: cell viability relative to vehicle control; higher = less cytotoxic
Conditions in all cases: 10 µM
[1] = system: K562
In short: (§1)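 Four leukaemia lines, as CRISPR-edited mutant clones and isogenic wild-type clones, were tested against Selleck bioactive, kinase and epigenetic probe libraries after removal of identity-inconsistent compounds. Cells were exposed to a single 10 µM dose for 48 h, and CellTiter-Glo luminescence was then read. Viability was calculated relative to the on-plate vehicle control.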

[2] = system: MARIMO
In short: as §1

[3] = system: MOLM14
In short: as §1

[4] = system: OCI-AML2
In short: as §1

SMILES | cell viability ([1]; SRSF2 genotype: SRSF2 P95H/wt) | cell viability ([1]; SRSF2 genotype: SRSF2 wt/wt) | cell viability ([2]; SRSF2 genotype: SRSF2 P95H/wt) | cell viability ([2]; SRSF2 genotype: SRSF2 wt/wt) | cell viability ([3]; SRSF2 genotype: SRSF2 P95H/wt) | cell viability ([3]; SRSF2 genotype: SRSF2 wt/wt) | cell viability ([4]; SRSF2 genotype: P95H/wt) | cell viability ([4]; SRSF2 genotype: wt/wt)
O=C(Nc1ccc(OC(F)(F)F)cc1)c1sccc1NCc1ccnc2ccccc12 | 44.9% and 48.7% | 43.4% | 49.2% | 42.3% | 39% | 29.1% | 24% | 27.2%
COc1ccc(C2CC(=O)c3c(O)cc(OC4OC(COC5OC(C)C(O)C(O)C5O)C(O)C(O)C4O)cc3O2)cc1 (configuration not stated) [Didymin] | 107% and 103% | 112% | 108% | 105% | 106% | 111% | 104% | 103%
CCCC1CC(C(=O)NC(C(C)Cl)C2OC(SC)C(O)C(O)C2O)N(C)C1 (configuration not stated) [Clindamycin alcoholate] | 104% and 98% | 102% | 98.5% | 107% | 103% | 108% | 107% | 98.6%
C[C@]1(O)C[C@@H](O)[C@@H]2C=CO[C@@H](O[C@@H]3O[C@H](CO)[C@@H](O)[C@H](O)[C@H]3O)[C@@H]21 [Leonuride] | 105% and 99.7% | 106% | 101% | 94.9% | 102% | 101% | 102% | 102%
C=CC(=O)Nc1cc(Nc2nccc(-c3cn(C)c4ccccc34)n2)c(OC)cc1N(C)CCN(C)C | 1.58% and 2.37% | 3.2% | 1.11% | 1.36% | 0.38% | 0.44% | 0.32% | 0.41%
Cn1c(=O)c2[nH]cnc2n(C)c1=O [Aminophylline (Truphylline)] | 91.1% and 89.1% | 89.2% | 83.4% | 95.7% | 86.8% | 89.8% | 88.9% | 102%
COc1cc2c(c(O)c1OC)-c1c(cc(OC)c(OC)c1OC)C[C@@H](C)[C@@H](C)C2 [Schisanhenol] | 96.7% and 100% | 97.1% | 100% | 107% | 90.3% | 96.8% | 91.7% | 102%
COC(=O)[C@@]1(C)CC[C@]2(C(=O)O)CC[C@]3(C)C(=CC[C@@H]4[C@@]5(C)C[C@H](O)[C@H](O[C@@H]6OC[C@@H](O[C@@H]7O[C@H](CO)[C@@H](O)[C@H](O)[C@H]7O)[C@H](O)[C@H]6O)[C@@](C)(CO)[C@@H]5CC[C@]43C)[C@@H]2C1 [Esculentoside A] | 110% and 105% | 105% | 104% | 108% | 108% | 107% | 96.8% | 105%
CO[C@H]1[C@H](O)[C@@H](O)[C@@H](O)[C@H](O)[C@@H]1O [D-Pinitol] | 114% and 107% | 112% | 108% | 110% | 105% | 102% | 112% | 113%
CN1CCN(c2nc(C3=C(c4c[nH]c5ccccc45)C(=O)NC3=O)c3ccccc3n2)CC1 [Sotrastaurin (AEB071)] | 88.8% and 91.3% | 81.6% | 72.4% | 80.5% | 30.8% | 21.6% | 32.8% | 50.3%
Cc1cn([C@H]2C=C[C@@H](CO)O2)c(=O)[nH]c1=O [Stavudine] | 104% and 107% | 98.3% | 95% | 96.1% | 102% | 103% | 97.2% | 110%
CC(=O)c1cc(O)ccc1O [2',5'-Dihydroxyacetophenone] | 90.6% and 97.4% | 97.7% | 94.6% | 87.5% | 103% | 97.6% | 94.7% | 101%
N[C@@H](Cc1cc(I)c(O)c(I)c1)C(=O)O [3,5-Diiodotyrosine Dihydrate] | 94.2% and 94.5% | 97.4% | 97% | 102% | 96.6% | 99.9% | 100% | 102%
CNc1ccc([N+](=O)[O-])c(Nc2ccc3[nH]ncc3c2)n1 | 59.1% and 76.9% | 58.6% | 50.4% | 60% | 18.1% | 9.24% | 18.9% | 26.6%
NC(=O)c1ccc(OCCCN2CC3CCCC3C2)cc1 (configuration not stated) | 102% and 107% | 104% | 106% | 98% | 100% | 101% | 114% | 98%
Cn1cc(/C=C/C(=O)c2cccc(F)c2)cc1/C=C/C(=O)NO | 90.3% and 97.5% | 99.5% | 61.5% | 72.4% | 70.1% | 64.5% | 59.5% | 65.3%
COc1cc2ncnc(Nc3ccc(O)c(Br)c3)c2cc1OC | 93.8% and 101% | 96.4% | 85.4% | 84.6% | 32.4% | 24.3% | 61.8% | 63.9%
Cc1ccc(S(=O)(=O)n2c(N)nc3ccccc32)cc1 | 95.4% and 101% | 97.9% | 102% | 104% | 102% | 104% | 98.3% | 97.2%
CC1CCC2(C(=O)OC3OC(CO)C(O)C(O)C3O)CCC3(C)C(=CCC4C5(C)CCC(OC6OCC(O)C(O)C6O)C(C)(C)C5CCC43C)C2C1(C)O (configuration not stated) [Ziyu-glycoside I] | 103% and 96.8% | 99.4% | 101% | 99.9% | 107% | 105% | 99% | 100%
CO[C@H]1C(=O)[C@]2(C)[C@@H](OC)C[C@H]3OC[C@@]3(OC(C)=O)[C@H]2[C@H](OC(=O)c2ccccc2)[C@]2(O)C[C@H](OC(=O)[C@H](O)[C@@H](NC(=O)OC(C)(C)C)c3ccccc3)C(C)=C1C2(C)C [Cabazitaxel (Jevtana)] | 24.8% and 36.9% | 36.7% | 7.53% | 5.43% | 8.88% | 4.79% | 7.39% | 16%

SMILES | cell viability ([1]; SRSF2 genotype: SRSF2 P95H/wt) | cell viability ([1]; SRSF2 genotype: SRSF2 wt/wt) | cell viability ([2]; SRSF2 genotype: SRSF2 P95H/wt) | cell viability ([2]; SRSF2 genotype: SRSF2 wt/wt) | cell viability ([3]; SRSF2 genotype: SRSF2 P95H/wt) | cell viability ([3]; SRSF2 genotype: SRSF2 wt/wt) | cell viability ([4]; SRSF2 genotype: P95H/wt) | cell viability ([4]; SRSF2 genotype: wt/wt)
Cc1ccccc1C(OCCN(C)C)c1ccccc1 (configuration not stated) [Orphenadrine Hydrochloride] | 99.9% and 97.1% | 101% | 86.2% | 92.2% | 100% | 103% | 101% | 98.8%
FC(F)(F)Oc1ccc(-c2ccc3nnc(C(F)(F)F)n3c2)cc1 | 91% and 96.6% | 102% | 95.7% | 97.8% | 95.2% | 112% | 89% | 94.4%
C=CC(=O)N1CCN(C(=O)CNc2cc(I)c(Cl)cc2O)CC1 [K-Ras(G12C) inhibitor 12] | 78.9% and 84.7% | 75.2% | 79.8% | 83.6% | 62.9% | 81.2% | 93.3% | 88.1%
Cc1cc(O)c(C(=O)CCC(C)C)c(=O)o1 [Pogostone] | 104% and 98.3% | 101% | 95.7% | 106% | 96.5% | 99.5% | 95.9% | 99.5%
OC(c1ccccc1)(c1ccccc1)C12CC[N+](CCOCc3ccccc3)(CC1)CC2 [Umeclidinium bromide] | 81.8% and 94.9% | 89.5% | 76.2% | 90.9% | 86.5% | 81.6% | 75.6% | 85.1%
C=CCNC(N)=S [Allylthiourea] | 98.8% and 95.9% | 107% | 108% | 112% | 101% | 104% | 99.8% | 110%
O=C1C(=Cc2cccnc2)C(=O)c2ccccc21 | 110% and 102% | 116% | 94.2% | 102% | 89% | 99.4% | 102% | 102%
CC(=O)NS(=O)(=O)c1ccc(N)cc1 [Sulfacetamide] | 98.7% and 98.1% | 111% | 90.8% | 96.3% | 103% | 103% | 98.4% | 106%
CNc1nc(-c2ccc3c(N)n[nH]c3c2)cc(N2C[C@@H](C(=O)NC3CCCCC3)CC[C@H]2C)n1 | 78.3% and 74.9% | 73.5% | 72.1% | 72.8% | 42.3% | 39.5% | 47.6% | 40.7%
Cc1cc(S(=O)(=O)O)c2c(C)ccc(C(C)C)cc1-2 [Sodium gualenate] | 103% | 103% | 100% | 108% | 99% | 104% | 95.2% | 106%
Cc1cc(CS(=O)(=O)c2ccccc2)cc(OCc2ccc(CN3CCC[C@@H]3CO)cc2)c1 | 98.9% and 101% | 95.6% | 98.9% | 103% | 96.5% | 104% | 98.7% | 92.6%
O=C(COc1ccc(C(=O)c2ccccc2)cc1)NC1CCN(Cc2ccccc2)CC1 [Adiporon] | 72.4% and 78.1% | 73.9% | 57.4% | 53.5% | 65.2% | 77.2% | 40.5% | 47.3%
CCn1c(N)c(C(=O)NC)c(=O)c2ccc(C#CC(C)(O)COC)nc21 (configuration not stated) | 105% and 99.5% | 97.9% | 87.4% | 93.7% | 48.1% | 55.5% | 64.6% | 64.6%
COc1ccccc1N1CCN(CC(O)COc2cccc3ccccc23)CC1 (configuration not stated) [Naftopidil Dihydrochloride] | 75.2% and 86.7% | 72.6% | 57% | 65.2% | 58.4% | 60.1% | 71.4% | 74.5%
COc1ccc(-n2c(SCCCN3C(=O)c4cccc5cccc(c45)C3=O)nnc2-c2ccncc2)cc1 | 100% and 88.5% | 88.4% | 101% | 103% | 102% | 101% | 95.5% | 100%
CCCS(=O)(=O)Nc1ccc(F)c(C(=O)c2c[nH]c3ncc(Cl)cc23)c1F | 87.6% and 92.7% | 94.9% | 72.2% | 88.4% | 81.4% | 88.1% | 99.2% | 105%
C[C@H](NC(=O)/C(C#N)=C/c1cccc(Br)n1)c1ccccc1 | 25.6% and 17.4% | 20.6% | 11.2% | 7.31% | 2.5% | 0.75% | 10.2% | 7.71%
CCNC(=O)CCC/C=C\C[C@@H]1[C@@H](/C=C/[C@@H](O)CCc2ccccc2)[C@H](O)C[C@@H]1O [Bimatoprost] | 99.5% and 99.1% | 96.8% | 95.4% | 98.3% | 98.4% | 98.3% | 105% | 98.8%
O=C(O)CCn1c(O)c(C2=c3cc(Cl)ccc3=NC2=O)sc1=S | 87.5% and 92.5% | 88.2% | 84.1% | 88.7% | 71.7% | 83.2% | 107% | 116%
